Calls of active or inactive are those of the source.
Columns and labels:
[1] = system: XIP peptide (Xip251-270) binding; experiment: small-molecule binders of XIP peptide, primary screen, biochemical, small-molecule microarray, fluorescence 635/667 nm, 0.1 µg/mL protein (AID 1182); conditions: fluorescent protein binding, 635 nm, higher = more signal, called active from +8 up or from −8 down
XIP peptide (Xip251-270) = experiment: small-molecule binders of XIP peptide, primary screen, biochemical, small-molecule microarray, fluorescence 635/667 nm, 0.5 µg/mL protein (AID 1183); conditions: small-molecule microarray binding, fluorescence 635 nm; higher = more signal
[2] = Plasmodium falciparum growth inhibition, primary screen, strain 3D7, DAPI fluorescence, 100 nL (AID 1184);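 further: parasites grown inside human red blood cells in medium with human serum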; conditions: P. falciparum 3D7 growth, 3 d, higher = more signal
[3] = biological target: Homeobox protein Hox-A13 (Mus musculus) (UniProt Q62424); experiment: inhibitors of HoxA13-DNA binding, primary screen, biochemical, fluorescence polarization, labeled oligonucleotide (AID 1185); conditions: 15 min, higher = more signal, called active from +8 up or from −8 down
Chain of Homeobox protein Hox-A13 (Mus musculus) (Q62424 whole entry, looked up): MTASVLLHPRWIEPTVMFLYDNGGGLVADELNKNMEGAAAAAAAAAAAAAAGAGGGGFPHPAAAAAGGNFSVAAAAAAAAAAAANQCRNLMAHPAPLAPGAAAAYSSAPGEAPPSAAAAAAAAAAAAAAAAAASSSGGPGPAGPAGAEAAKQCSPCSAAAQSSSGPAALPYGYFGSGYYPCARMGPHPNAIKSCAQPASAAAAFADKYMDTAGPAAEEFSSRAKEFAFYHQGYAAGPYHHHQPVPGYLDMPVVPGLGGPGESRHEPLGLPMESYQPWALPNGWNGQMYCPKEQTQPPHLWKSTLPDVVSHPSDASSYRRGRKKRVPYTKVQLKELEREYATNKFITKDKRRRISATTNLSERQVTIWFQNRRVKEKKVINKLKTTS

| SMILES | composite z-score [1] | composite z-score (XIP peptide (Xip251-270)) | z-score [2] | z-score [3] |
| --- | --- | --- | --- | --- |
| O=C(NN=C1C[C@@H](O)[C@@H](O)[C@@H]2[C@@H]3C(=O)N(C4CCCCC4)C(=O)[C@@H]3CC[C@@H]12)OCc1ccccc1 | 0.152 (inactive) | -0.0414 | -0.321 | -3.09 (inactive) |
| CCOC(=O)CCN1C(=O)[C@H]2[C@H]3[C@H](O)[C@H](O)CC(=NOCC(C)C)[C@H]3CC[C@H]2C1=O | 0.289 (inactive) | 0.158 | 1.2 | 0.737 (inactive) |
| O=C1OCCC=C1C(O)CCc1ccccc1 (centres undefined) | 0.321 (inactive) | 0.716 | -0.542 | -0.295 (inactive) |
| CO[C@@H]1COC(=O)[C@H](CCSC)NC(=O)CC=C[C@@H](C)COC(=O)[C@H](C)NC(=O)CC=C[C@H]1C | -0.665 (inactive) | 0.909 | -0.131 | -0.042 (inactive) |
| COc1ccc(O[C@@H]2[C@H](O)CO[C@H]2C=Cc2ccccc2)cc1 | 0.266 (inactive) | -0.0143 | 0.465 | -1.16 (inactive) |
| O=C1CCCC=C1C(O)CCOC(c1ccccc1)(c1ccccc1)c1ccccc1 (centres undefined) | -0.0848 (inactive) | -0.364 | -1.1 | -4.61 (inactive) |
| COc1cccc([C@H]2Oc3ccc(OC)cc3C(=NOC[C@@H](O)[C@H]3O[C@@H]4OC(C)(C)O[C@@H]4[C@H]3O)[C@@H]2O)c1 | -0.815 (inactive) | 0.697 | 0.187 | -3.04 (inactive) |
| CC(C)=CCCC(C)=CCON=C1C[C@@H](O)[C@@H](O)[C@@H]2[C@@H]3C(=O)N(C4CCCCC4)C(=O)[C@@H]3CC[C@@H]12 | -0.318 (inactive) | 0.426 | 0.242 | -2.99 (inactive) |
| COC(=O)CC=C[C@@H](C)[C@@H](C=NOC[C@H]1O[C@H](c2ccccc2)C=C[C@@H]1Oc1ccc(OC)cc1)OC | 0.0079 (inactive) | -0.294 | 0.201 | -2.94 (inactive) |
| CC(C)=CCCC(C)=CCON=C1C[C@@H](O)[C@@H](O)[C@@H]2[C@@H]3C(=O)N(c4ccc(F)cc4F)C(=O)[C@@H]3CC[C@@H]12 | -0.0619 (inactive) | 0.542 | -1.59 | -4.62 (inactive) |
| CCC1=NOC(CCC2CC(OC(=O)NCc3cccc4c3OCO4)CC3(CCCC(COC(=O)NCCc4ccccc4OC)O3)O2)C1 (centres undefined) | 1.87 (inactive) | 0.357 | -0.95 | -6.1 (inactive) |
| CC(=O)OC[C@H]1O[C@H](CC=NO[C@H](C)c2cn([C@H](CO)Cc3ccccc3)nn2)C=C[C@@H]1OC(C)=O | 0.364 (inactive) | 0.289 | 0.242 | -1.83 (inactive) |
| COC(=O)[C@@H]1CC[C@H](C)[C@@H](c2ccc(C)cc2)N1C(=O)c1ccc(C=NO[C@@H](C)c2cn([C@H](CO)Cc3ccccc3)nn2)cc1 | -0.0658 (inactive) | 0.739 | -0.309 | -5.13 (inactive) |
| Cc1ccc(S(=O)(=O)N[C@H]2COC(=O)CC=C[C@@H](C)COC(=O)CC=C[C@@H]2C)cc1 | 0.172 (inactive) | 0.921 | 0.641 | -1.06 (inactive) |
| CC(C)=NO[C@H](C)c1cn([C@H](CO)Cc2ccccc2)nn1 | -0.662 (inactive) | 0.0455 | 0.28 | 0.584 (inactive) |
| Cc1ccc(S(=O)(=O)N[C@H]2COC(=O)CC=C[C@H](C)[C@@H](NS(=O)(=O)c3ccc(C)cc3)COC(=O)CC=C[C@@H]2C)cc1 | 0.127 (inactive) | -0.019 | -0.304 | -0.449 (inactive) |
| COc1cccc([C@H]2Oc3ccc(OC)cc3C(=NO[C@H](C)c3cn([C@H](CO)Cc4ccccc4)nn3)[C@@H]2O)c1 | -0.0592 (inactive) | 0.733 | 0.24 | -6.29 (inactive) |
| CCOC(=O)[C@H](Cc1ccccc1)NC(=O)CCC1CC(OC(=O)NCc2cccc3ccccc23)CC2(CCCC(COC(=O)NCc3ccccc3)O2)O1 (some centres undefined) | 0.278 (inactive) | 0.355 | -1.41 | -1.5 (inactive) |
| C[C@@H]1NC(=O)[C@@H](C)COC(=O)[C@H](C)NC(=O)[C@@H](C)COC1=O | -0.287 (inactive) | 0.158 | -1.46 | 0.969 (inactive) |
| O=C1[C@H]2[C@H]3[C@H](O)[C@H](O)CC(=NOC[C@@H](O)COCc4ccco4)[C@H]3CC[C@H]2C(=O)N1c1ccc(F)cc1F | -0.774 (inactive) | 0.415 | -0.644 | 0.794 (inactive) |
| CCOC(=O)[C@H](CC(C)C)NC(=O)CCC1CC(OC(=O)NCc2cccc3ccccc23)CC2(CCCC(COC(=O)NCCCN3CCCC3=O)O2)O1 (some centres undefined) | -0.0359 (inactive) | 0.524 | -1.92 | -4.61 (inactive) |

Reference: PubChem BioAssay
